In ChEMBL document CHEMBL4888484, “Replenishing the malaria drug discovery pipeline: Screening and hit evaluation of the MMV Hit Generation Library 1 (HGL1) against asexual blood stage Plasmodium falciparum ,using a nano luciferase reporter read-out” (2022):
Among all 4,800 compounds or so, about 420 (8.8%) showed an effect of 50% or more. For the sample, strong results were picked, then their nearest neighbours and some compounds at random. Where a SMILES comes first, the peptide text is derived from it. The star is where a group is joined. NHPhenethyl = c1ccc(CCN*)cc1

test system: Plasmodium falciparum; test: Confirmatory screen in NF54 nanoGlo assay, in single point, at 2uM, 72h; assay type: functional, Erythrocyte; conditions: timepoint 72 hour

Structure (SMILES) | % Inhibition
Cc1cccc(C(=O)N[C@H]2CCN(c3ccccc3)C2=O)c1 | 13%
CC(C)N(CC(=O)Nc1nccs1)Cc1ccccn1 | 68%
Cc1cc(N2C(=O)CCS2(=O)=O)ccc1S(=O)(=O)NC1CCCC1 | 7%
CS(=O)(=O)N1CC[C@H](CC(=O)N2CCN(c3ccc(F)cc3)CC2)C1 | -14%
COCCN(CC1CN(Cc2ccccn2)CC1c1cccc(F)c1)C(=O)COC (configuration not stated) | -3%
FC(F)Oc1cccc(-c2cc(C(F)(F)F)c3c(-c4ccc5c(c4)OCO5)noc3n2)c1 | 8%
C[C@@H](NC(=O)Nc1ccc(Cl)c(Cl)c1)C(=O)O | 5%
O=C(CCC(=O)c1ccc(F)cc1F)NS(=O)(=O)c1cccnc1 | -4%
CCN1CCC(CCNC(=O)c2cc3c(s2)N(CC)CCCC3)CC1 | -7%
O=C(CNC(=O)c1ccc(C(F)(F)F)cc1)Nc1cnc2c(c1)COCC2 | -1%
COc1ccc2[nH]c3c(c2c1)CCN(C(=O)c1ccc(C)c(C)c1)[C@@H]3c1ccccc1OC | 84%
CC(C)n1nccc1N1C(=O)N[C@@H](CC(F)(F)F)C1=O | 0%
C=CCS(=O)(=O)NC(=O)c1cc(C)c(C)cc1Cl | -2%
Cc1cc(-c2cc(O)cc(CC[C@H]3CCCCN3)c2)ccn1 | 79%
Oc1cc(-c2ccc3ccccc3c2)[nH]n1 | -11%
c1ccc2cc(-c3ccc4ccccc4n3)ccc2c1 | -1%
O=C(O)COc1ccccc1[C@H]1CC(O)=Nc2cccc3c2c1cn3Cc1cccc(F)c1 | 1%
COc1cc(OC)c(NC(=O)[C@H]2CCCN(c3nc4ccccc4[nH]c3=O)C2)cc1Cl | -2%
C[C@H]1CS(=O)(=O)C[C@H]1NC(=O)Nc1ccc2ccoc2c1 | -5%
CCN1CCN(c2cccc(NC(=O)c3cc(F)cc4c(=O)c5cc(F)ccc5[nH]c34)c2)CC1 | 97%
CC(C)(C)c1nc(CNc2ccc(S(=O)(=O)CCO)cc2)no1 | -9%

Structure (SMILES) | % Inhibition
CC(C)c1ccc2ncnc(N[C@H]3CCc4[nH]cnc4C3)c2c1 | 97%
COc1cccc(CNC(=O)Cn2c(=O)n(Cc3cccc(OC)c3)c(=O)c3sccc32)c1 | 2%
COCCN1CCc2c(C)nc3c(-c4ccc(OC)c(OC)c4)cnn3c21 | 6%
COCCCN(Cc1c(C)nn(-c2cccc(F)c2)c1N1CCN(C)CC1)S(=O)(=O)c1ccc2ccccc2c1 | 7%
Cc1cc(NS(=O)(=O)c2cccs2)n(-c2ccncc2)n1 | 2%
O=C(CCc1ccc(Cl)c(C(F)(F)F)c1)N1CC[C@H](N2CCc3ccccc3C2)C1 | 52%
Cc1ccc(S(=O)(=O)c2c(C)cc(-c3ccccc3)nc2N2CCOCC2)cc1 | 0%
O=S(=O)(c1ccc(Cl)cc1)N1CCC(c2cc(-c3cccc(C(F)(F)F)c3)[nH]n2)CC1 | -1%
Cc1ccc(-n2nc(N3CCN(C(=O)Cc4ccc(F)cc4)CC3)ccc2=O)cc1 | 4%
O=C(c1cc(F)c[nH]1)N1CCN(C(=O)c2cc(F)c[nH]2)[C@@H]2CCCC[C@H]21 | 13%
Nc1ncnc(NCc2cccnc2OCC(F)F)c1Cl | 7%
COc1ccc(CCc2nnc(NC(=O)Cc3c(C)noc3C)[nH]2)cc1OC | 15%
O=C(Nc1onc2c1CCC2)c1ccc2ccccc2c1 | 45%
O=C(CNC(=O)OCc1ccccc1)Nc1ccc(F)cc1 | -12%
COc1cc(-c2nc3ccccc3s2)ccc1OCc1cccc2ccccc12 | -7%
c1nc2nc[nH]c(NC3CCCCC3)c-2n1 | 10%
COc1cc(CNCCN2CCOCC2)ccc1OCc1ccc(C)cc1 | -1%
Cc1cccc(C(=O)ON2C(=O)CCC2=O)c1 | -11%
O=C(NCc1ccco1)c1cc2c(Cl)ccc3c2n1CCO3 | -1%
COc1cccc(-c2nc3n(c2C(=O)NCC(C)C)CCS3(=O)=O)c1 | -2%
COc1cccc(CNCCN2CCOCC2)c1OCc1ccc(Cl)cc1Cl | 7%

Structure (SMILES) | % Inhibition
O=S(=O)(Nc1nncs1)c1cccs1 | -10%
Cc1ccc(C(F)(F)C(=O)NCCC(=O)NS(C)(=O)=O)cc1 | 49%
CC(C)(C)CC(=O)NC[C@H]1OC[C@@H](NC2CCCC2)[C@@H]1O | 3%
N#Cc1c(-c2ccccc2)cc(-c2ccccc2)nc1S(=O)(=O)Cc1ccccc1 | 35%
CC1C=CC2C(=O)N(CC(F)(F)F)C(=O)C2C1C(=O)N1CCC(Cc2ccccc2)CC1 (configuration not stated) | -3%
CC(=O)Nc1ccc(NC(=O)CCC(C)C)cc1 | -9%
CN1CCN(C(=O)[C@@H]2Cc3ccccc32)CC1 | 2%
CCN(CC)CCCNC(=O)c1ccc(-c2nc(CS(=O)(=O)c3ccccc3)c(C)o2)cc1 | -10%
CC(C)(C)n1nc2nc(NCCN3CCCCC3)nc(-c3ccc(F)c(Cl)c3)c2c1N | 62%
Cc1cc(N(C)CCC2CC2)nc([C@H](C)N(C)CCC2CC2)n1 | 52%
CCN(C(=O)Cn1cc(-c2ccccc2)c2ncn(CC)c(=O)c21)c1ccccc1 | 75%
CCc1nc2cc(-c3noc(Cc4ccc(Cl)cc4)n3)ccc2o1 | -5%
C[C@H]1CCC[C@@H](NCCc2ccccc2)CCC/C=C/c2cc(O)cc(O)c2C(=O)O1 | 77%
COc1cc2c(cc1OC)C(Nc1cc(C)ccc1C)=NC(C)(C)C2 | -7%
CC(N)C(=O)NC(C)C(=O)NCCc1ccccc1 (stereo not drawn) (H-Ala-Ala-NHPhenethyl; configuration not given here) | -5%
Cc1cc(F)ccc1NC(=O)Cn1nc(C2CC2)c2c(C(F)F)cc(=O)[nH]c21 | -4%
Fc1ccc(COc2cccc(CNCCN3CCOCC3)c2)cc1 | -8%
Oc1ccc(-c2nnc(-c3ccc(O)cc3)nn2)cc1 | 51%
CCOc1nc(C)nc2cc(-c3ccccc3)n(Cc3ccccc3)c12 | 0%
Cc1cnccc1NCCNCc1cccc(O)c1Cl | 88%
